# Experimental data published in PMC7862700, “An all-to-all approach to the identification of sequence-specific readers for epigenetic DNA modifications on cytosine”.
# How the values were obtained:
# Assay in all cases: DAPPL (digital affinity profiling via proximity ligation, sequencing); 10 mM Tris-HCl pH 7.5, 50 mM NaCl, 1 mM DTT, 4% glycerol, room temperature, 30 min; GST-TFs on glutathione beads, 16-mer random dsDNA library, 0.1% formaldehyde crosslink after washing; high values mean tight binding
# Conditions in all cases: protein: recombinant; tags: N-terminal GST; dsDNA, one strand shown
# ELK1 = molecular target: T1, ELK1 (Homo sapiens, UniProt P19419 1-428)
# T1 sequence: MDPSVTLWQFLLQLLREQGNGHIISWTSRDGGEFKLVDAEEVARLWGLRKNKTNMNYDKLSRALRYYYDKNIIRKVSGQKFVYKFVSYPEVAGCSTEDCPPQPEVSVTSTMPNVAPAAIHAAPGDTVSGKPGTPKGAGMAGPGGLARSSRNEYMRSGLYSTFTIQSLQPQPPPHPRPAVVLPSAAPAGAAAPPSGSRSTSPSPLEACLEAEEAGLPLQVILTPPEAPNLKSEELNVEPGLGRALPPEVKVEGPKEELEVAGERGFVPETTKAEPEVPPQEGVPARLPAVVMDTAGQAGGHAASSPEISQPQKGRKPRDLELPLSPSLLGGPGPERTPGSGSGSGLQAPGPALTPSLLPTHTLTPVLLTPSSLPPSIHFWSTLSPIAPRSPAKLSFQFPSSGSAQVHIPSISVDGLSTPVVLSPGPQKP
# Outline: (§1)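 Sequencing on an Illumina NextSeq500 followed washing, crosslinking with 0.1% formaldehyde, proximity ligation (BsaI/T4 ligase, 1 h, 37 °C) and PCR amplification of pools that had been incubated for 30 min at room temperature with 200 nmole of a random double-stranded 16-mer DNA library in Tris/NaCl/DTT/glycerol buffer. Each pool held DNA-barcoded human transcription factors, expressed in yeast as GST fusions and captured on glutathione beads, plus a tag-only sample. Binding signal is a hexamer's read frequency for a factor divided by its frequency in the tag-only sample.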
# GABPA = molecular target: T2, GABPA (Homo sapiens, UniProt Q06546 1-454)
# T2 sequence: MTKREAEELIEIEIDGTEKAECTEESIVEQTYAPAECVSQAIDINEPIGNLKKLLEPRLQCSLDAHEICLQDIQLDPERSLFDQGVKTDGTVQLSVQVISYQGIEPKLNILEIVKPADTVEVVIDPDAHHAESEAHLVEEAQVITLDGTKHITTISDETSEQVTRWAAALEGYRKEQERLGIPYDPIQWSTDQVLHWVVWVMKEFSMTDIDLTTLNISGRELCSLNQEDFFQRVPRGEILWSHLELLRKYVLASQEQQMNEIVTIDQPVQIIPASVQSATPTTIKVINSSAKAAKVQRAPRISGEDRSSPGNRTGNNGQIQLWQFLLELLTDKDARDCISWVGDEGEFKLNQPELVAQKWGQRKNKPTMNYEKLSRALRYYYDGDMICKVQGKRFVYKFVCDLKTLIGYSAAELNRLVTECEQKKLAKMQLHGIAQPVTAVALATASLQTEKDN
# Outline: as §1
# ERG = molecular target: T3, ERG (Homo sapiens, UniProt P11308 1-479)
# T3 sequence: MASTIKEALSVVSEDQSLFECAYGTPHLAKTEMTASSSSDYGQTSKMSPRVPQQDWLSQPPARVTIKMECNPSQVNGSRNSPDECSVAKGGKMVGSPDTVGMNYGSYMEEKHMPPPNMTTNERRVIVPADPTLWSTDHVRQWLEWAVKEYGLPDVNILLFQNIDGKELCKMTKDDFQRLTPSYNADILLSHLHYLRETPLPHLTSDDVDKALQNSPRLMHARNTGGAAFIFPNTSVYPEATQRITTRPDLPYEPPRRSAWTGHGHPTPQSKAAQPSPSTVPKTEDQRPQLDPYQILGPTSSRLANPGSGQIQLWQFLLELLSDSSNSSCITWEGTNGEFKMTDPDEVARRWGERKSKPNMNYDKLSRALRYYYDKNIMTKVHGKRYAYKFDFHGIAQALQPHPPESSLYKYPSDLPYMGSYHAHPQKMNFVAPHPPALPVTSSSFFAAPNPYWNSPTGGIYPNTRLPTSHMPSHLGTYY
# Outline: as §1
# ELF1 = ELF1 (Homo sapiens, UniProt P32519 1-619)
# Outline: as §1
# EHF = molecular target: T4, EHF (Homo sapiens, UniProt Q9NZC4 1-300)
# T4 sequence: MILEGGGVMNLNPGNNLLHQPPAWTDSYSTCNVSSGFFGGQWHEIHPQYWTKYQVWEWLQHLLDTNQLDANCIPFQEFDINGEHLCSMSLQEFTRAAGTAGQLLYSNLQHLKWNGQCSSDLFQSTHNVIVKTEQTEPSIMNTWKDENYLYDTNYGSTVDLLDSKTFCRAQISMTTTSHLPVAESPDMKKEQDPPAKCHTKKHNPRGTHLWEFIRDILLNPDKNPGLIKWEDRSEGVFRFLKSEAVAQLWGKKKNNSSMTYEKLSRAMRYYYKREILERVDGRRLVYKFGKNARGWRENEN
# Outline: as §1
# FEV = molecular target: T5, FEV (Homo sapiens, UniProt Q99581 1-238)
# T5 sequence: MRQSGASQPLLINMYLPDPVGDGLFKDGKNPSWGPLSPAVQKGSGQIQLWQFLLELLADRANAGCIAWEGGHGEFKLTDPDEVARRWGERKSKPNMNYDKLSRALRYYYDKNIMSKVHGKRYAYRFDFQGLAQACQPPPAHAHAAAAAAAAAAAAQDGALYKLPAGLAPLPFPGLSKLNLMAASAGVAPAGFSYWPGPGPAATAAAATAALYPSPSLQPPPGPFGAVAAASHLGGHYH
# Outline: as §1
# ETV5 = ETV5 (Homo sapiens, UniProt P41161 1-510)
# Outline: as §1
# ELF4 = ELF4 (Homo sapiens, UniProt Q99607 1-663)
# Outline: as §1
# ETV2 = molecular target: T6, ETV2 (Homo sapiens, UniProt O00321 1-342)
# T6 sequence: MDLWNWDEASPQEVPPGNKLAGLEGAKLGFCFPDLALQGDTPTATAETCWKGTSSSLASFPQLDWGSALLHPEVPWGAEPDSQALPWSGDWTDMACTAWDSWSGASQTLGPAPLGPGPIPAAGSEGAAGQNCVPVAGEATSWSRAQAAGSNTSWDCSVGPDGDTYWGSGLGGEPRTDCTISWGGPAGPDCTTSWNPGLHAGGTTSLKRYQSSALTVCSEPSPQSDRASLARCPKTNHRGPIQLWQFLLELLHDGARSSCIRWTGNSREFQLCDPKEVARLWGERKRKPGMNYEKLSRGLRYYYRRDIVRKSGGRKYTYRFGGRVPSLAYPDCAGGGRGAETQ
# Outline: as §1
# ELF3 = molecular target: T7, ELF3 (Homo sapiens, UniProt P78545 1-371)
# T7 sequence: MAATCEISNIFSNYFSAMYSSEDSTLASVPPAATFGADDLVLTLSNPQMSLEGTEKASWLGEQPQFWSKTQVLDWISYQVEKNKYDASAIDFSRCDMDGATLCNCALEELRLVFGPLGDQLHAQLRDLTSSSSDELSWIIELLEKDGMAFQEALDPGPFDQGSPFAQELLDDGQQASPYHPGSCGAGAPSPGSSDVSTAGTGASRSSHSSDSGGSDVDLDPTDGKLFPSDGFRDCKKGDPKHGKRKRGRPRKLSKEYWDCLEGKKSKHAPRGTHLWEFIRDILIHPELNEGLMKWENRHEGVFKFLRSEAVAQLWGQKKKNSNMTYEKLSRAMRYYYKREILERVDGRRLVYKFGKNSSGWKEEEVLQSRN
# Outline: as §1
# ETV1 = ETV1 (Homo sapiens, UniProt P50549 1-477)
# Outline: as §1
# ERF = molecular target: T8, ERF (Homo sapiens, UniProt P50548 1-548)
# T8 sequence: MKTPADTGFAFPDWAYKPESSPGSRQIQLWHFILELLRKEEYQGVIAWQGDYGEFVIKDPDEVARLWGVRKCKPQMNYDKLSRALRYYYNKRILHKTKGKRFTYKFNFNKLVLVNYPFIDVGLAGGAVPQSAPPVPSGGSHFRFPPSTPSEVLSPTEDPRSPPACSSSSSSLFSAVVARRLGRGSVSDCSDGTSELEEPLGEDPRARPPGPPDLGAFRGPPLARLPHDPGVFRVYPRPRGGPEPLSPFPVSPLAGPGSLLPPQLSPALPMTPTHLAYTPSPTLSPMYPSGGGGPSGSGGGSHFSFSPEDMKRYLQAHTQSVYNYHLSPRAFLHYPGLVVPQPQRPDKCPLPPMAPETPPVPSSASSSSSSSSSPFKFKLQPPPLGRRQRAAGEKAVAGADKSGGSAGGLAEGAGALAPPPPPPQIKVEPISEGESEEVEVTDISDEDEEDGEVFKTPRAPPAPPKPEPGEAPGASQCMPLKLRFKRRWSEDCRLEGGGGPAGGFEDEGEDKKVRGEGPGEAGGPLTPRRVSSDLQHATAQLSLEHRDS
# Outline: as §1
# ETV3L = molecular target: T9, ETV3L (Homo sapiens, UniProt Q6ZN32 1-361)
# T9 sequence: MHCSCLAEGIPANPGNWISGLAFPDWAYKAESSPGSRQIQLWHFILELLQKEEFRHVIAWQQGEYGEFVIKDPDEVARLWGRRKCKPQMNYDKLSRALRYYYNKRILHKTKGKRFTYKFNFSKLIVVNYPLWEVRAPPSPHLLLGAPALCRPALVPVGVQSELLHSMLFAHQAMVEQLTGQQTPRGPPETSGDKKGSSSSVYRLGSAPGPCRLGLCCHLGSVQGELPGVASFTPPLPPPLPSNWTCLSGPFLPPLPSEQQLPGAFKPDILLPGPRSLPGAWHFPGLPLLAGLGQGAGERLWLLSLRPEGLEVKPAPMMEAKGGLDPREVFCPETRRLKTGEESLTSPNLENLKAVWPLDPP
# Outline: as §1
# ETS2 = molecular target: T10, ETS2 (Homo sapiens, UniProt P15036 1-469)
# T10 sequence: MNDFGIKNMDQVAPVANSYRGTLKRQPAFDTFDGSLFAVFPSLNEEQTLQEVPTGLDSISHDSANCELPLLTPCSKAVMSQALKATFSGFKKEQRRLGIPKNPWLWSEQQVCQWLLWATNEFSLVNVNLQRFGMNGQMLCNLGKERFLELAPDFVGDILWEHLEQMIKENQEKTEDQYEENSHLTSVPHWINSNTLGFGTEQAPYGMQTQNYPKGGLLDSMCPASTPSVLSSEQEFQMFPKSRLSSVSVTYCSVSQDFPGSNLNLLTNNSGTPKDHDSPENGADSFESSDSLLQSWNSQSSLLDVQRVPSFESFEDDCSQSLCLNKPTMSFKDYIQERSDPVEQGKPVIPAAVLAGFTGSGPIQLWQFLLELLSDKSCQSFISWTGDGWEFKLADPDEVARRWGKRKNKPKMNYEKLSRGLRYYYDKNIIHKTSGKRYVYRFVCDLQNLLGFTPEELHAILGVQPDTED
# Outline: as §1
# SPDEF = molecular target: T11, SPDEF (Homo sapiens, UniProt O95238 1-335)
# T11 sequence: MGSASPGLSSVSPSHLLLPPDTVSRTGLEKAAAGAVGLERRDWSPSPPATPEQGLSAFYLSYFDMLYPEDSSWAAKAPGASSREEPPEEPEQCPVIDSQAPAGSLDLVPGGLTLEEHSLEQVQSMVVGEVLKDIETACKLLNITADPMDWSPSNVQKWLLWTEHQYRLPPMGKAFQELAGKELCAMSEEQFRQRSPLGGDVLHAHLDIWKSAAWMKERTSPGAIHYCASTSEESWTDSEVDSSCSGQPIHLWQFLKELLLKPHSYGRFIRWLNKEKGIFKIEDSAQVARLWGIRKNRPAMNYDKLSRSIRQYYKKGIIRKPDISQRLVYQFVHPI
# Outline: as §1
# ETV7 = molecular target: T12, ETV7 (Homo sapiens, UniProt Q9Y603 1-341)
# T12 sequence: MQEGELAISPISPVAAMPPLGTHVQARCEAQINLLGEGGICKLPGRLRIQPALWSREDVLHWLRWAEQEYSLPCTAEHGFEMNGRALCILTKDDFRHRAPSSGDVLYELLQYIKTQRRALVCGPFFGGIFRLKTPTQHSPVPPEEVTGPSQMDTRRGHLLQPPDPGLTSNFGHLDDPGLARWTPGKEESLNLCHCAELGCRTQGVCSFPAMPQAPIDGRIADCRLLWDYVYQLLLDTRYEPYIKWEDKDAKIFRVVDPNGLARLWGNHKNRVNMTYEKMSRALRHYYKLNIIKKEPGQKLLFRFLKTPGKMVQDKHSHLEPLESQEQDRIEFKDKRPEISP
# Outline: as §1
# ETV3 = molecular target: T13, ETV3 (Homo sapiens, UniProt P41162-2 1-143)
# T13 sequence: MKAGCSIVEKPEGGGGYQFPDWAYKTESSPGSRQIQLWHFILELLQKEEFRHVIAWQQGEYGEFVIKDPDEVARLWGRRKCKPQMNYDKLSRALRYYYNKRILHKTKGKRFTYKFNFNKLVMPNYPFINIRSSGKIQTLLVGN
# Outline: as §1
# ETV6 = ETV6 (Homo sapiens, UniProt P41212 1-452)
# Outline: as §1
# Chain of ELF1 (P32519 whole entry): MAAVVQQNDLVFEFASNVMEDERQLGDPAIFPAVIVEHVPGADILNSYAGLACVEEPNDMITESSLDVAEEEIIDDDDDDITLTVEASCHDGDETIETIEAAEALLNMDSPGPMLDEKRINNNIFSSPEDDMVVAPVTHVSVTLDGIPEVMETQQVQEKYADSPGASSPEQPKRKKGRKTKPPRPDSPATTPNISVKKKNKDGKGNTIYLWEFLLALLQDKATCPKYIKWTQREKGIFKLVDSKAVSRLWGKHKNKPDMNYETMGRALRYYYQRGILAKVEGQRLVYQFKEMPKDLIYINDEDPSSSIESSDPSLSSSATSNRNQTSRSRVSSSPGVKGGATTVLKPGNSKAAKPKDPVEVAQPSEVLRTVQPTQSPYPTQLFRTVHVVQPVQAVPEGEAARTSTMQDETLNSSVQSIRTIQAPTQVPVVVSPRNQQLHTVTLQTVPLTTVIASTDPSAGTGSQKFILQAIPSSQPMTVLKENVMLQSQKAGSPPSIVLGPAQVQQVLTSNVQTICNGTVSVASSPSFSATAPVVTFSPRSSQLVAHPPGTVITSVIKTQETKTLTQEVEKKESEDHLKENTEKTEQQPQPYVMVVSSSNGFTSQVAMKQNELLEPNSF
# Chain of ELF4 (Q99607 whole entry): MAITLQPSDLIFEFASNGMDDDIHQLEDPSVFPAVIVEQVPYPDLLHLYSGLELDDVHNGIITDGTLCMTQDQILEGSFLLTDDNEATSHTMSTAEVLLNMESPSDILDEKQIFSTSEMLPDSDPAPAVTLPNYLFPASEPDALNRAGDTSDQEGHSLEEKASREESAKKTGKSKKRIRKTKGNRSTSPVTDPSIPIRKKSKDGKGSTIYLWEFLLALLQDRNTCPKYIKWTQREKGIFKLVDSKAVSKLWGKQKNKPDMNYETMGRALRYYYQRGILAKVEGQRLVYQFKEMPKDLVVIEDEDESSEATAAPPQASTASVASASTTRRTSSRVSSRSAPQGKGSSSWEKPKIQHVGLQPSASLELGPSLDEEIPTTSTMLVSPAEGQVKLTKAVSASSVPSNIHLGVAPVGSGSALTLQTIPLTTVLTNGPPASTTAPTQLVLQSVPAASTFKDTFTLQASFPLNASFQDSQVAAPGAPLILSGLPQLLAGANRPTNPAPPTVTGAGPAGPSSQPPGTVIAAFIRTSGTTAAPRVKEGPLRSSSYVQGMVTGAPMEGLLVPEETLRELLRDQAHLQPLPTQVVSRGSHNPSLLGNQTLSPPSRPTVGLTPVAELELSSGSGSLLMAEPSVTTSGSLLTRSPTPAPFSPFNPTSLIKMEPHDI
# Chain of ETV6 (P41212 whole entry): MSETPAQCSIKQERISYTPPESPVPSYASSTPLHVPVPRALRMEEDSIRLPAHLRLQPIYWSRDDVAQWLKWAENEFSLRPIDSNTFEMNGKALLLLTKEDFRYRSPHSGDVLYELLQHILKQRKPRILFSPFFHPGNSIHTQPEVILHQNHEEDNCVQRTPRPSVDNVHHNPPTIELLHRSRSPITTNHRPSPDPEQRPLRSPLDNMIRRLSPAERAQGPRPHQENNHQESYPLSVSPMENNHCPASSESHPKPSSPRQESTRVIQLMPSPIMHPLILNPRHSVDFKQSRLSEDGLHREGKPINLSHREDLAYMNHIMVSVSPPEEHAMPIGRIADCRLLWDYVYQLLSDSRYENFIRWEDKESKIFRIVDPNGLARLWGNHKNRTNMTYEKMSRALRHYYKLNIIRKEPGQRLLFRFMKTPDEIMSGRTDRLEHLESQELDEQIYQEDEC
# Chain of ETV1 (P50549 whole entry): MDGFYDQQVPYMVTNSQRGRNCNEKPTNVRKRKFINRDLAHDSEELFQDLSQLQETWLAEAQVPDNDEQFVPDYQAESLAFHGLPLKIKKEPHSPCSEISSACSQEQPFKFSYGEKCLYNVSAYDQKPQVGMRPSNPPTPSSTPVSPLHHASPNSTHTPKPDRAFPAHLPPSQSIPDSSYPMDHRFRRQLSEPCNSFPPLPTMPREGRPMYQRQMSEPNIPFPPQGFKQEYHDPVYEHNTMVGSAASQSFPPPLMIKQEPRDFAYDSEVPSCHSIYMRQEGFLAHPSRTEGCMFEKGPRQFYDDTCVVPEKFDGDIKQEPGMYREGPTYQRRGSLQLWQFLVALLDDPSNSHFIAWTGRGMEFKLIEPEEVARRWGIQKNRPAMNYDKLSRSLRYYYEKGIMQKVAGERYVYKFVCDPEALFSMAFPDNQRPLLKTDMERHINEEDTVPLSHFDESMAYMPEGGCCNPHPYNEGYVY
# Chain of ETV5 (P41161 whole entry): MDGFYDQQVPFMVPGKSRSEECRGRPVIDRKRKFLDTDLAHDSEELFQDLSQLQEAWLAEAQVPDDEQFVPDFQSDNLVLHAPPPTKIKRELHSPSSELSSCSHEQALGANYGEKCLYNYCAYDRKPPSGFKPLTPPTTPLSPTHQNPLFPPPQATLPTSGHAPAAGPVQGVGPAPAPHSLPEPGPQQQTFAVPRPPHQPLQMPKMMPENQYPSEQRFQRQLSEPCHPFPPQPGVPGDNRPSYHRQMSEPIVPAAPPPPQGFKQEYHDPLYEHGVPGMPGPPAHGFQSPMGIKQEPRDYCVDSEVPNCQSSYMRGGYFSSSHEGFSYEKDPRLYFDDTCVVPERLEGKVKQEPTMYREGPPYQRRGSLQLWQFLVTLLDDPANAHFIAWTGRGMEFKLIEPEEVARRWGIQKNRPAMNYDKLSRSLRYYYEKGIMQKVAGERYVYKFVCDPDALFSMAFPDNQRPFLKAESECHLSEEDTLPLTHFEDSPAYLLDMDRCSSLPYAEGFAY
sequence,measurement,setting,value
ACGCCG,binding signal,ELK1,"1.11 fold enrichment (6-mer frequency, TF over GST control)"
same,binding signal,GABPA,"1.11 fold enrichment (6-mer frequency, TF over GST control)"
same,binding signal,ERG,"1.02 fold enrichment (6-mer frequency, TF over GST control)"
same,binding signal,ELF1,"1.13 fold enrichment (6-mer frequency, TF over GST control)"
same,binding signal,EHF,"1.14 fold enrichment (6-mer frequency, TF over GST control)"
same,binding signal,FEV,"1.14 fold enrichment (6-mer frequency, TF over GST control)"
same,binding signal,ETV5,"1.12 fold enrichment (6-mer frequency, TF over GST control)"
same,binding signal,ELF4,"1.07 fold enrichment (6-mer frequency, TF over GST control)"
same,binding signal,ETV2,"1.07 fold enrichment (6-mer frequency, TF over GST control)"
same,binding signal,ELF3,"1.15 fold enrichment (6-mer frequency, TF over GST control)"
same,binding signal,ETV1,"1.11 fold enrichment (6-mer frequency, TF over GST control)"
same,binding signal,ERF,"1.12 fold enrichment (6-mer frequency, TF over GST control)"
same,binding signal,ETV3L,"1.08 fold enrichment (6-mer frequency, TF over GST control)"
same,binding signal,ETS2,"1.01 fold enrichment (6-mer frequency, TF over GST control)"
same,binding signal,SPDEF,"1.04 fold enrichment (6-mer frequency, TF over GST control)"
same,binding signal,ETV7,"1.14 fold enrichment (6-mer frequency, TF over GST control)"
same,binding signal,ETV3,"1.05 fold enrichment (6-mer frequency, TF over GST control)"
same,binding signal,ETV6,"1.14 fold enrichment (6-mer frequency, TF over GST control)"
